# Test results from the supplement of paper PMC10941209.
# Unmarked numbers belong to inactive results.
# System: Toxoplasma gondii RH 2F1 tachyzoites (intracellular in HFF)
# Assay: parasite survival relative to DMSO control; higher = less antiparasitic activity, active = 20 or less
# Conditions: 1 µM; 72 h
# Outline: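 Intracellular Toxoplasma gondii RH-2F1 tachyzoites, which express β-galactosidase, were grown in HFF cells (5 × 10^3 cells/well, 96-well plates) infected with 5 × 10^3 parasites in D2 medium for 3 h, then treated with compound at 1 μM for 72 h at 37°C in 5% CO2. Cells were lysed for 15 min, then CPRG was added and absorbance read at 570 nm after 30 min. Survival is the signal as a percentage of DMSO-treated infected controls, from 2 or more biological replicates.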
row,Compound,parasite survival
1,Oc1c(C(Nc2ccccn2)c2ccccc2)ccc2cccnc12 (centres undefined),23.6%
2,COc1ccc(C[C@@H](C)[C@@H](C)Cc2ccc(OC)c(OC)c2)cc1OC,77.7%
3,COc1cc(NCc2ccc3nc(N)nc(N)c3c2C)cc(OC)c1OC,3.86% (active)
4,Nc1nc(-c2ccccc2)nc2c1ncn2[C@@H]1O[C@H](COS(=O)(=O)NC(=O)c2ccccc2O)[C@@H](O)[C@H]1O,60.7%
5,CC(C)(C)OC(=O)NCc1ccc(C(=O)N[C@H]2CCOC2=O)cc1,35%
6,CC(C)(C)c1ccc(C(Cn2cccc(C(F)(F)F)c2=O)NC2Cc3ccccc3C2)cc1 (centres undefined),51.5%
7,Nc1nc(=O)[nH]cc1F,51.9%
8,O=C(c1cc(O)nc2ccccc12)N1CCN(c2ccccc2)CC1,77.5%
9,Cc1ccn2c(C(=O)NCc3ccccc3)c(C)nc2c1,49.6%
10,CC[C@H](NC(=O)[C@H](C)NC)C(=O)N1C[C@@H](O)C[C@H]1Cc1c(-c2[nH]c3cc(F)ccc3c2C[C@@H]2C[C@H](O)CN2C(=O)[C@H](CC)NC(=O)[C@H](C)NC)[nH]c2cc(F)ccc12,8.15% (active)
11,CC1CN(c2ncnc3c2c(-c2ccccc2)cn3-c2ccc(F)cc2)CC(C)O1 (centres undefined),34.4%
12,C=C[C@]1(C)C[C@@H](OC(=O)CS[C@@H]2C[C@H]3CC[C@@H](C2)N3C)[C@]2(C)[C@H](C)CC[C@]3(CCC(=O)[C@H]32)[C@@H](C)[C@@H]1O,18.1% (active)
13,Cc1c(OCC(F)(F)F)ccnc1C[S+]([O-])c1nc2ccccc2[nH]1 (centres undefined),45.7%
14,Fc1cccc(Cl)c1C1CC(c2ccc(Cl)cc2)Nc2nnnn21 (centres undefined),79.9%
15,O=C(NCc1ncc(C(F)(F)F)cc1Cl)c1c(Cl)cccc1Cl,45.4%
16,CC1CCc2c(N3CCC(O)CC3)c(F)cc3c(=O)c(C(=O)O)cn1c23 (centres undefined),51%
17,NC(=O)c1cnccn1,52.5%
18,Cc1c[nH]c(=O)nc1NCc1ccccc1,49.9%
19,CN(C)c1[nH]c(=O)ncc1F,36.6%
20,O=S(=O)(NCB(O)O)c1ccc(-c2nnn[nH]2)cc1C(F)(F)F,34.1%

row,Compound,parasite survival
1,CCNC(=O)Nc1cc(-c2ccccc2)c(-c2cncc(C(=O)O)c2)cn1,33%
2,CCN(CC)S(=O)(=O)c1ccc(Cl)c(C(=O)Nc2sc3c(c2C#N)CCCC3)c1,44%
3,CC(C)Nc1nc2cc(Cl)c(Cl)cc2n1[C@H]1O[C@@H](CO)[C@H](O)[C@@H]1O,72%
4,[N-]=[N+]=N[C@H]1C[C@H](n2ccc(=O)[nH]c2=O)O[C@@H]1CO,73.1%
5,O=C(NN1C(=O)[C@@H]2[C@@H]3C=C[C@@H]([C@H]4C[C@@H]34)[C@@H]2C1=O)c1ccc(C(F)(F)F)cc1,66.1%
6,CC[C@@]1(O)C(=O)OCc2c1cc1n(c2=O)Cc2cc3c(CN(C)C)c(O)ccc3nc2-1,50.5%
7,CCOC(=O)/C=C/[C@H](C[C@@H]1CCNC1=O)NC(=O)[C@H](CC)n1cccc(NC(=O)c2cc(C)on2)c1=O,63.3%
8,O=C(O)/C=C/C=C/c1cccc(Oc2cc(Cl)cc(Cl)c2)c1,36.2%
9,Nc1nnc(-c2ccc(Cl)cc2)s1,59.9%
10,CO[C@@]1(NC(=O)Cc2cccs2)C(=O)N2C(C(=O)O)=C(COC(N)=O)CS[C@@H]21,61.6%
11,CCCCc1ccc(C(=O)O)nc1,54.6%
12,C=C(C)[C@@H]1CC[C@]2(C(=O)O)CC[C@]3(C)[C@H](CC[C@@H]4[C@@]5(C)CC[C@H](O)C(C)(C)[C@@H]5CC[C@]43C)[C@@H]12,46.6%
13,OC1O[C@H](CSc2ccc(F)cc2)[C@@H](O)[C@H]1O (some centres undefined),49.9%
14,NC(=O)c1cnc2ccc(S(=O)(=O)c3ccccc3)cc2c1Nc1ccc(O)cc1,43%
15,CCC(C)NCC(O)Cn1c2ccc(Cl)cc2c2cc(Cl)ccc21 (centres undefined),26.8%
16,O=C(O)c1ccc(-c2ccc(O[C@H]3O[C@H](CO)[C@@H](O)[C@H](O)[C@@H]3O)cc2)cc1,46.4%
17,Clc1cccc(-c2nnc(-c3ccccc3)o2)c1,62.8%
18,Nc1nc(NC2Cc3ccc(F)cc3C2)nc(N2CCCCC2)n1 (centres undefined),41.9%
19,COc1ccccc1CN[C@H]1C2CCN(CC2)[C@H]1C(c1ccccc1)c1ccccc1,37.5%
